About 83,000 compounds went through this panel and 20% of them were active in at least one assay; those are over-represented in the sample as a whole.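 Activity criterion: percent growth below 10, measured after cells in 96-well plates were exposed to a single compound concentration for 48 hours.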 Activity calls are given as the source filed them.
tested on: HL-60(TB) leukemia; test: NCI-60 one-dose screen, 48 h (100 = growth as untreated, 0 = no growth, -100 = all killed); conditions: 10 µM unless noted

Row | SMILES | growth
1 | O=C(CCC(=O)c1nc2ncccc2[nH]1)NN1C(=O)CSC1c1ccc(Cl)cc1 (stereo not given) | 99.6% (inactive)
2 | COc1cc(Nc2ncc(F)c(Nc3ccc4c(n3)N(COP(=O)(O)O)C(=O)C(C)(C)O4)n2)cc(OC)c1OC | 52.8% (inactive)
3 | OCc1ccc(N2CCc3cccc(F)c3C2)cc1Cl | 80.5% [0.1 µM] (inactive)
4 | O=C(O)CCC(NC(=O)OCc1ccccc1)C(=O)O (stereo not given) | 108% (inactive)
5 | CC(CCc1ccccc1)NC(=O)c1n[nH]c(=O)c2ccccc12 (stereo not given) | 88.3% (inactive)
6 | C=C1C(=O)O[C@H]2[C@H]1CC/C(Cn1cc(Cn3ccc4cc(Cl)ccc43)nn1)=C\CC[C@@]1(C)O[C@@H]21 | -37.7% (active)
7 | CC(C)c1ccc(-c2cnc3nonc3n2)cc1 | -18.3% (active)
8 | N#Cc1ncc(-c2cc(F)ccc2F)c(NC2CCCCCC2)n1 | 86.9% (inactive)
9 | COC(=O)c1ccc2c(c1)c1c(C)c3cnccc3c(C)c1n2C | -2.92% (active)
10 | OC1Cc2ccccc2C1 | 100% (inactive)
11 | CCCCCCCCCCC1OC(C)CC(C)O1 (stereo not given) | 92.9% (inactive)
12 | N#Cc1c(-c2cccc(F)c2)cc(-c2cccnc2)[nH]c1=O | 98% (inactive)
13 | Cc1cc2nc(-c3c(N)ncc(C#N)c3-c3ccc(Cl)cc3)[nH]c2cc1C | 89.5% (inactive)
14 | NC(N)=NS(=O)(=O)c1ccc(Nc2ccc3nnc(-c4ccncc4)n3n2)cc1 | 95% (inactive)
15 | CCCCc1ccc(Nc2nnc(SCC(=O)NC(=O)NCC)s2)cc1 | 95.2% (inactive)
16 | CN1C(=O)/C(=C/c2ccc(C(=O)Nc3ncc(Cc4ccc(F)cc4)s3)cc2)SC1=S | 37.6% (inactive)
17 | COC(=O)C(O)c1ccccc1 (stereo not given) | 109% (inactive)
18 | CC(=O)NCCCS(=O)(=O)O | 102% (inactive)
19 | COc1ccc(-c2nnc(SCC(=O)c3ccccc3)o2)cc1 | 80.5% (inactive)
20 | CC(C)NC(=O)N/C=C(\C#N)C(N)=O | 137% (inactive)

Row | SMILES | growth
21 | COc1ccc([C@@H]2[C@@H](Cl)C(=O)N2c2cc(OC)c(OC)c(OC)c2)cc1C | -30.3% (active)
22 | C#COc1cccc(Nc2ncnc3cc(NC(=O)[C@@H](C)Cl)ccc23)c1 | 10.9% [6.25 µM] (inactive)
23 | CCOC(=O)Cn1c(=O)c2c3ccccc3n(C)c2n2nnc(-c3ccccc3)c12 | 68.5% (inactive)
24 | Cc1ccc(NC(=O)C(Cl)Cl)cc1 | -48.8% (active)
25 | COc1ccc2nc(Cl)c(Cn3nnc(Cc4ccccc4)n3)cc2c1 | 56.6% (inactive)
26 | C[C@@H]1C[C@H](N)C[C@H](c2ccncc2NC(=O)c2ccc(F)c(-c3c(F)cccc3F)n2)C1 | -0.14% (active)
27 | COc1ccc2c(c1)C(=O)/C(=C/c1cccnc1)CC2 | 99.5% (inactive)
28 | COc1ccc2c(c1)/C(=C1\S/C(=N/c3nnc(C)s3)NC1=O)C(=O)N2Cc1ccc(Cl)cc1 | 53.8% (inactive)
29 | N#Cc1c(N)nn(C(=O)c2ccc(NC(=O)c3ccccn3)cc2)c1-c1ccc(Cl)cc1 | 69.1% (inactive)
30 | CNC(=O)c1cc(Oc2ccc3nc(NC(=O)Nc4ccc(Cl)cc4)sc3c2)ccn1 | 98.9% (inactive)
31 | COc1ccc(C(=O)c2cc3c(N)c(C(=O)Nc4cccc(Cl)c4)sc3nc2C)cc1 | -45.3% (active)
32 | COc1cccc(NC(=O)c2sc3nc4c(cc3c2N)CCCC4)c1 | 5.68% (active)
33 | CCOC(=O)C(Cc1ccc(OC)cc1)C(=O)OCC | 3.77% (active)
34 | N#Cc1c(-c2cccc(F)c2)cc(-c2ccc(Br)s2)[nH]c1=O | 67% (inactive)
35 | C=CCOc1ccc2c(c1)CC[C@@H]1[C@@H]2CC[C@]2(C)C(=O)/C(=N/O)C[C@@H]12 | -28.4% (active)
36 | COc1ccc(C2C=C(c3ccc(Cl)c(Cl)c3)N=C3SC(C)=CN32)cc1 (stereo not given) | 83.3% (inactive)
37 | O=C1/C(=C\c2ccc(F)cc2)CN(C(=O)c2ccccc2)C/C1=C\c1ccc(F)cc1 | 25.6% (inactive)
38 | O=C1C(=O)c2ccccc2C(O)=C1CCCc1ccc(C2CCCCC2)cc1 | 30.6% (inactive)
39 | Oc1ccccc1O | 55.8% (inactive)
40 | COc1cccc(-c2nc3sccn3c2-c2ccnc(NCCCNS(=O)(=O)c3ccc(Cl)cc3)c2)c1 | 27.4% (inactive)

— PubChem BioAssay (NCI)
